Only some compounds are listed: those with a hit (about 12% of all), similar ones and a draw of the others.
Sfp inh = Sfp phosphopantetheinyl transferase inhibition | Q9F4F7 | Potency, µM, for inactives: largest response in the series, negative = inhibition, usual class: inhibitors | actives 3.5% (n = 310,000) | Biochemical Sfp PPTase activity, qHTS | AID 1490;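 also: the enzyme is Sfp with the accession as filed and its product quenches rhodamine fluorescence; 0% = enzyme reaction without inhibitor and -100% = no enzyme wells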
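With Hepes-Na pH 7.6 buffer containing 10 mM MgCl2, Sfp (15 nM) modified BHQ-2-YbbR (12.5 uM) using rhodamine-CoA (5 uM). Two reads 30 minutes apart at 525/598 nm yielded each well's rate.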
BAZ2B inh = inhibitors of human BAZ2B bromodomain | Q9UIF8 | AlphaScreen BAZ2B-H3K14Ac peptide displacement | Potency, µM (top dose mostly 114 µM), without a hit: at the highest dose activity change, negative = inhibition, most hits filed as inhibitors | actives 4.4% (n = 360,000); also: % is scaled to controls: 0 for no effect and ±100 for the full control effect; nearly all actives have a fitted effect of over 60% in size
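In this displacement format the biotinylated H3(5-23) peptide acetylated at Lys14 serves as ligand at 50 nM, with BAZ2B at 50 nM in PBS pH 7.4 containing 0.01% Tween-20. Donor and acceptor beads are 10 ug/mL final.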
L3MBTL1 inh = L3MBTL1 (human) inhibition. AID 485360. actives 0.66% (n = 230,000). AlphaScreen L3MBTL1–H3K9me1 peptide binding. Q9Y468. Potency, µM (highest dose often 57.1 µM), for the others: top-dose activity, negative = inhibition, usual class: inhibitors; also: % is scaled to controls: 0 for no effect and ±100 for the full control effect; nearly all actives have a fitted effect of over 60% in size
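L3MBTL1 (50 nM) pre-complexed 30 min with biotinylated H3(1-15)K9me1 peptide (75 nM), then compounds added for 30 min at room temperature; AlphaScreen streptavidin donor/nickel chelate acceptor beads (10 ug/mL final) read after 30 min dark incubation.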
HP1b chromo inh = inhibitors of HP1-beta chromodomain binding to methylated histone tails; Potency, µM (top dose mostly 114 µM), for inactives: at the highest dose activity change, negative = inhibition, usual class: inhibitors; actives 0.56% (n = 390,000); P83916; AlphaScreen HP1-beta / biotin-H3K9me3 peptide binding; also: nearly all actives have a fitted effect of over 70% in size
Target sequence (P83916 whole entry, looked up): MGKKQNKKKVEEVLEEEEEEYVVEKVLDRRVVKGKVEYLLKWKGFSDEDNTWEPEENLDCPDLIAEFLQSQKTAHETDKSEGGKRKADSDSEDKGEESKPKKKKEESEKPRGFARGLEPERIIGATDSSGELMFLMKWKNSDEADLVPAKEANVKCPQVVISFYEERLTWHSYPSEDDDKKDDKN
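AlphaScreen: HP1-beta (50 nM) preformed 30 min with biotin-H3(1-18)K9me3 peptide (50 nM) in PBS pH 7.4, 0.01% Tween-20. Compound added for 30 min at RT, then streptavidin donor/nickel chelate acceptor beads (10 ug/mL) for 30 min.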
G9a block = blocks human histone lysine methyltransferase G9a | Potency, µM (series often up to 102 µM), without a hit: at the highest dose activity, negative = inhibition, usual class: inhibitors | actives 8.8% (n = 350,000) | G9a H3K9 monomethylation, AlphaScreen, 2 h | Q96KQ7; also: % is scaled to controls: 0 for no effect and ±100 for the full control effect; nearly all actives have a fitted effect of over 75% in size
Target sequence (Q96KQ7 913-1193 limits assumed): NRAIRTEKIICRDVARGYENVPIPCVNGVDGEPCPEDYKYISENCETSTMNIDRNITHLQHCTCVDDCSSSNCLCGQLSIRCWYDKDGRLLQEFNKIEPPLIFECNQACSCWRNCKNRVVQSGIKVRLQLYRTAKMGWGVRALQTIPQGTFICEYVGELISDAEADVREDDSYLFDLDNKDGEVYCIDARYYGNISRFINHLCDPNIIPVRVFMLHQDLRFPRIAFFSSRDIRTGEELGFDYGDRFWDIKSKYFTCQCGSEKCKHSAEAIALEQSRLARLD
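Enzyme 20 nM + cpd, 15 min RT; add b-H3K9 pep 500 nM / SAM 20 uM; 2 h RT; anti-H3K9me1 Ab 0.5 ug/mL + SA donor / anti-rabbit acceptor beads 20 ug/mL each, 10 min; AlphaScreen read.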
JMJD2A Tudor inh = JMJD2A Tudor domain (human) inhibition | O75164 | AlphaScreen JMJD2A-Tudor / H3K4me3 peptide binding | Potency, µM (titrated, usually from 114 µM), for inactives: top-dose activity change, negative = inhibition, most hits filed as inhibitors | actives 4.4% (n = 390,000); also: % is scaled to controls: 0 for no effect and ±100 for the full control effect; nearly all actives have a fitted effect of over 50% in size
An asterisk follows results filed as active; u = inconclusive; x = not tested or not shown; [ ] = remark or other dose. Calls follow the shape of the dose curve; as a rule, active = well fitted curve in the direction sought with a large enough effect; inconclusive = small, poorly fitted or top-dose-only effect, or another doubt; inactive = no such curve, though single readings can be large; an effect the other way counts as inactive or inconclusive. Potency is read from the fitted curve at half-maximal effect.

SMILES	Sfp inh	BAZ2B inh	L3MBTL1 inh	HP1b chromo inh	G9a block	JMJD2A Tudor inh
C=CCn1c(CNC(=O)c2ccco2)nnc1SCC(=O)c1ccc(F)cc1	11.8%	0.9%	x	17.4%	u	-8.4%
N#Cc1nc(Nc2cccc(-c3ccccc3)c2)nc(NC2CCCC2)n1	x	x	x	x	x	-13.0%
CCCCN(CC)Cc1ccc(CNC(=S)Nc2c(C)cc(C)cc2C)o1	44.7µM*	-6.3%	x	-4.5%	u	-26.6%
CCCCn1nnc(NC(=S)NC(=O)c2ccc(-c3cccc(Cl)c3Cl)o2)n1	u	-7.7%	-7.5%	-23.9%	44.7µM*	u
Oc1cccc(/C=N/N=C/c2cccc(O)c2O)c1O	24.0%	-30.9%	-2.3%	13.8%	31.6µM*	-24.5%
Cc1ccc(C(=O)OCc2nc3ccsc3c(=O)[nH]2)o1	x	22.6%	-3.5%	21.4%	20.8%[2.33 µM]	-5.5%
CCOc1ccc(CC(=O)C2C(=O)CCCC2=O)cc1OCC	u	u	2.9%	44.9%	11.2µM*	25.1µM*
O=C(OCc1ccccc1)N1CCC2CC1c1cc(-c3ccc(F)cc3)ccc12 (centres undefined)	x	x	x	96.1%	x	37.0%
O=C(CSc1ccc(Cl)cc1)NNC(=O)c1ccncc1	x	-3.1%	7.3%	53.3%	-33.7%	-5.5%
COc1cc(Br)cc2cc(C(=O)N3CCOCC3)c(=O)oc12	-4.0%	3.1%	14.5%	10.8%	x	-23.3%
O=C(CN1C(=O)/C(=C2\SC(=S)N(C3CCS(=O)(=O)C3)C2=O)c2ccccc21)Nc1ccc(F)cc1 (centres undefined)	-23.7%	-19.8%	x	-23.9%	20µM*	-17.1%
COc1ccccc1CCNC(=O)CSc1nc(-c2ccco2)cc(C(F)(F)F)n1	-13.5%	13.2%	-1.5%	50.6%	-14.7%	15.2%
COc1cccc(/C=C2/NC(=O)N(CC(=O)Nc3ccc(C)cc3)C2=O)c1OCc1cccc(C(=O)O)c1	u	25.1µM*	x	u	u	u
Cc1ccc(OCCC(=O)OCC(=O)NC(=O)NC2CCCCC2)cc1	x	11.6%	-6.8%	26.8%	7.8%	-6.2%
COc1ccc2[nH]c(C)c(CCNC(=S)Nc3cc(C)ccc3C)c2c1	15.8%	1.7%	-1.6%	32.1%	13.9%	-21.3%
CC(=O)Nc1cccc(NC(=O)CSc2nnc(NC(=O)c3ccco3)s2)c1	7.8%	-11.5%	x	19.2%	u	-18.2%
CCOC(=O)c1cc(C#N)c(SCC(=O)c2cc(C#N)c(SC)nc2C)nc1C	15.8µM*	9.0%	-2.2%	22.2%	44.7µM*	-15.1%
O=C(NCc1ccc(F)cc1)c1ccc(CSc2nc3ccncc3n2Cc2ccc(F)cc2)cc1	x	-0.8%	x	54.9%	-48.4%[59 µM]	-1.1%
Cn1c(SCc2ccc(F)cc2)nc2ccc(C(=O)NCc3ccc(F)cc3)cc21	x	2.1%	x	22.8%	6.3%[59 µM]	-20.4%
COc1cc(/C=N/NS(=O)(=O)c2ccc3ccccc3c2)ccc1OCc1ccc(C(=O)O)cc1	8.9%	-25.1%	-10.9%	21.7%	50.1µM*	-20.3%
O=C(c1ccc([N+](=O)[O-])cc1)N1CCC(Cc2ccccc2)CC1	-2.7%	u	-20.9%	-7.9%	-35.1%	u
O=C(Nc1ccc2nc3n(c(=O)c2c1)CCCCC3)C(=O)N1CCN(c2ccc(F)cc2)CC1	12.0%	-19.6%	x	u	-0.4%	20µM*
CCOc1ccc(NC(=O)CN(C)C(=O)c2cc(-c3ccc(OC)cc3)nc3ccccc23)cc1OCC	x	-33.3%	-5.0%	19.2%	50.1µM*	-32.4%
Cc1ccc(/C=C2/SC(=O)NC2=S)o1	22.4µM*	50.1µM*	x	u	17.8µM*	39.8µM*
Cc1ccccc1CNCCCSc1nnnn1C	x	-22.4%	x	45.7%	0.7%[59 µM]	-4.6%
O=C(CSc1nnc(-c2ccccc2)n1Cc1ccco1)Nc1ccc2c(c1)OCCO2	44.7µM*	-38.2%	-4.9%	-0.8%	39.8µM*	-31.0%
Cc1[nH]n(-c2ccc(F)cc2)c(=O)c1/C=N/c1sc2c(c1C#N)CCCC2	8.1%	-36.2%	-2.9%	-18.4%	u	19.2%[11.4 µM]
CC(=O)Nc1ccc(S(=O)(=O)Nc2ccc3c(c2)n(C)c(=O)n3C)c(C)c1	8.8%	50.1µM*	x	-3.6%	14.2%	-11.6%

Source: PubChem BioAssay (National Center for Advancing Translational Sciences (NCATS))
